From PubChem BioAssay (NCATS) come the findings set out here.

The nature of assay [1]: qHTS Screen of the MIPE 4.0 Collection Against Ewings Sarcoma (TC32) (AID 1259256). Also: nearly all actives have a fitted effect of over 45% in size. Also: potency is read from the fitted curve at half-maximal effect. The gist of the method:
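CellTiter-Glo luminescence after 48 h compound exposure (titration) gave viability; percent activity used DMSO-treated cells as no inhibition and medium-only wells as full inhibition. Cells grown in RPMI/5% FBS, dosed 4 h post-seeding.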
(In general: Quantitative high-throughput screening tests each substance at several concentrations.)

Assay [2] can be described thus: qHTS assay to identify small molecule inhibitors of chordoma cells - UCH-1 (AID 1259355). Also: nearly all actives have a fitted effect of over 55% in size. Summed up:
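Seed 800 cells per well; incubate overnight at 37 C, 5% CO2. Add test compounds (15 concentrations), then the auranofin–topoisomerase-agent combination. Incubate 48hr, add CellTiter-Glo, wait 30min, read luminescence.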

Assay [3] can be described thus: qHTS assay to identify small molecule inhibitors of chordoma cells - UCH-2 (AID 1259356). Also: series mostly up to about 46 µM.
Assay [4] is described as follows: P-glycoprotein substrates identified in KB-8-5-11 adenocarcinoma cell line, qHTS therapeutic library screen (AID 1346987). Also: nearly all actives have a fitted effect of over 65% in size. Also: potency is read from the fitted curve at half-maximal effect. Summed up:
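P-gp-mediated resistance screen: KB-8-5-11 cells treated 72 h with compounds in dose-response. CellTiter-Glo viability.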

Assay [5] is described as follows: NS1 protein of Zika virus - qHTS assay to identify small molecule inhibitors in human HEK 293 cells (AID 1347053). Also: nearly all actives have a fitted effect of over 55% in size. Also: potency is read from the fitted curve at half-maximal effect. Summed up:
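Following 20 h seeding, HEK 293 cells took compound, then 1 h later ZIKV MR766 (MOI = 0.5). Incubation ran 24 h at 37 C before TR-FRET detection of NS1; a drop in signal indicates inhibition.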

Assay [6] deals with T1, Tyrosine-protein phosphatase non-receptor type substrate 1 (Homo sapiens) + Leukocyte surface antigen CD47 (Homo sapiens) (UniProt P78324+Q08722). Description: CD47-SIRPalpha protein protein interaction - HTRF assay qHTS validation (AID 1347058; active = well fitted curve in the direction sought with a large enough effect in the signal ratio, not every such curve was filed as active; the % refers to the signal ratio;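 also: recombinant soluble extracellular CD47 with His tag and biotinylated SIRPalpha domains; series mostly up to about 38 µM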). Summed up:
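TR-FRET read (Ch1/Ch2 ratio) of soluble extracellular CD47 and Avi-biotinylated SIRPalpha domains in PBS pH 7.4 with 0.05% IGEPAL; 7-point compound titration. Sequential 30 min room-temperature steps; non-biotinylated SIRPalpha as control inhibitor.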
In general terms: Time-resolved FRET reads energy transfer from a long-lived donor to a nearby acceptor.

In assay [7] the target is T1, Tyrosine-protein phosphatase non-receptor type substrate 1 (Homo sapiens) + Leukocyte surface antigen CD47 (Homo sapiens). The assay is described as follows: CD47-SIRPalpha protein protein interaction - Alpha assay qHTS validation (AID 1347059).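 Also: bead proximity luminescence from CD47 binding SIRPalpha after compound preincubation with SIRPalpha.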 The gist of the method:
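Binding is measured by AlphaScreen proximity: Ni-NTA acceptor beads capture His-CD47, streptavidin donor beads capture biotin-SIRPalpha. Each of three additions (SIRPalpha with compound, CD47, beads) incubates 30 min at room temperature protected from light.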

Assay [8] has as its target Parathyroid hormone/parathyroid hormone-related peptide receptor (Homo sapiens) (UniProt Q03431). Description: qHTS for PTHR1 Agonists: Optimization Screen against the NCGC LOPAC library (AID 1347079).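 Also: GloSensor cAMP luminescence in HEK-293 GP2 cells expressing human PTHR1 with IBMX.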 The gist of the method: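 Compounds were tested across a qHTS titration. PTHR1-expressing GP2 cells report cAMP rises via GloSensor luminescence after 1 hr compound exposure at 37C with IBMX present.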

A short description of assay [9]: qHTS of pediatric cancer cell lines to identify multiple opportunities for drug repurposing: Primary screen for TC32 cells (AID 1347089). Also: nearly all actives have a fitted effect of over 60% in size. Also: potency is read from the fitted curve at half-maximal effect. Summed up: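 Luminescent CellTiter-Glo read-out of metabolically active TC32 cells after 48 h compound exposure. Primary: MIPE 11-point, 0.78 nM–46 µM; NPC 8-point, 0.59 nM–46 µM. Confirmatory: 11-point dilutions.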
Assay [10] is described as follows: Identifying Small Molecule Inhibitors of Pancreatic Cancer Stem Cells (A2780, Spheroid) (AID 1259357).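 Also: compound exposure lasted 48 h before the ATP luminescence read.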 Also: potency is read from the fitted curve at half-maximal effect. Particulars: Potency: A2780 spheroid viability. Summed up:
(§1)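 Pre-formed 14-day tumor spheroids or adherent cells dosed and incubated 48 h, 37C, 5% CO2. Viability assessed by CellTiter-Glo.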

A short description of assay [11]: Identifying Small Molecule Inhibitors of Pancreatic Cancer Stem Cells (SN12C, Spheroid) (AID 1259360). Also: potency is read from the fitted curve at half-maximal effect. To be noted: Potency: SN12C spheroid viability. The gist of the method: as §1
Assay [12] can be described thus: Identifying Small Molecule Inhibitors of Pancreatic Cancer Stem Cells (SN12C, Adherent) (AID 1259358).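 Also: cell survival measured after 48 h of compound exposure.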 Also: potency is read from the fitted curve at half-maximal effect. The gist of the method: (§2)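 Cytotoxicity read by CellTiter-Glo luminescence after 48 h compound exposure at 37C; percent activity scaled between DMSO-treated cells and cell-free wells. Spheroid formats used cells pre-formed 14 days in stem cell media on hydrogel.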

A short description of assay [13]: Identifying Small Molecule Inhibitors of Pancreatic Cancer Stem Cells (Panc1, Spheroid) (AID 1259359).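 Also: compound exposure lasted 48 h before reading.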 Also: potency is read from the fitted curve at half-maximal effect. Summed up:
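Spheroids grown 14 days in stem cell media on hydrogel-coated nonadherent plates; 2D lines seeded directly. Compounds added after 4 h attachment, 48 h at 37C, 5% CO2; CellTiter-Glo luminescence normalized to DMSO (no inhibition) and no-cell wells (full inhibition).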

Assay [14] is described as follows: Identifying Small Molecule Inhibitors of Pancreatic Cancer Stem Cells (A278, Adherent) (AID 1259361). Also: nearly all actives have a fitted effect of over 35% in size. The gist of the method: as §2
Assay [15] can be described thus: Natriuretic polypeptide receptor (hNpr1) antagonism - Pilot counterscreen GloSensor control cell line (AID 1347045; calls by dose curve; also: series mostly up to about 38 µM). The gist of the method: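 This counterscreen uses HEK293 cells expressing the GIP/pGS-40F cGMP biosensor. Compound-treated cells are challenged with 50 uM sodium nitroprusside, and the luciferase signal is compared before and after stimulation.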

For assay [16], the target named is Atrial natriuretic peptide receptor 1 (Homo sapiens) (UniProt P16066). The assay is described as follows: Natriuretic polypeptide receptor (hNpr1) antagonism - Pilot screen (AID 1347049; calls by dose curve;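 also: agonist-evoked cGMP luminescence read 20 min after hNppA addition; series mostly up to about 58 µM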). The gist of the method:
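Readout is cGMP-driven firefly luciferase luminescence in HEK293 cells carrying hNpr1 and a PDE5-domain GloSensor, read before and 20 min after 0.1 nM hNppA stimulation. Cells had 2% substrate reagent for 2 h and test compound for 30 min.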

In assay [17] the target is Atrial natriuretic peptide receptor 2 (Homo sapiens) (UniProt P20594). The assay is described as follows: Natriuretic polypeptide receptor (hNpr2) antagonism - Pilot subtype selectivity assay (AID 1347050; calls by dose curve). Summed up:
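Pilot selectivity screen against hNpr2: HEK293 cGMP-sensor cells are treated with LOPAC1280 compounds, then with hNppC peptide at 1 nM final. The cGMP-driven luminescence change over 20 min at room temperature is the read-out.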

A short description of assay [18]: Identifying Small Molecule Inhibitors of Pancreatic Cancer Stem Cells (Panc1, Adherent) (AID 1259362).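 Also: compound exposure lasted 48 h before the viability read.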 Particulars: Potency: viability. The gist of the method:
as §1

A short description of assay [19]: P-glycoprotein substrates identified in KB-3-1 adenocarcinoma cell line, qHTS therapeutic library screen (AID 1346986). Also: nearly all actives have a fitted effect of over 60% in size. Summed up:
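Counter-screen: cherry-picked hits retested in the KB pair and in HEK-293 pcDNA/MDR-19 cells ± tariquidar. Primary screen used 72 h CellTiter-Glo viability in KB-3-1 and KB-8-5-11.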

SMILES strings stand for the structures. Values joined by “and” are separate entries in the source; they are usually repeats but may differ in a detail not shown here. Equal values may be shown once. Results filed as inconclusive are left out. Active and inactive are the calls of the source. Unless noted, calls follow the shape of the dose curve; as a rule, active = well fitted curve in the direction sought with a large enough effect; inconclusive = small, poorly fitted or top-dose-only effect, or another doubt; inactive = no such curve, though single readings can be large; an effect the other way counts as inactive or inconclusive.

T1 sequence (P78324 whole entry, looked up, the tested form may be a part): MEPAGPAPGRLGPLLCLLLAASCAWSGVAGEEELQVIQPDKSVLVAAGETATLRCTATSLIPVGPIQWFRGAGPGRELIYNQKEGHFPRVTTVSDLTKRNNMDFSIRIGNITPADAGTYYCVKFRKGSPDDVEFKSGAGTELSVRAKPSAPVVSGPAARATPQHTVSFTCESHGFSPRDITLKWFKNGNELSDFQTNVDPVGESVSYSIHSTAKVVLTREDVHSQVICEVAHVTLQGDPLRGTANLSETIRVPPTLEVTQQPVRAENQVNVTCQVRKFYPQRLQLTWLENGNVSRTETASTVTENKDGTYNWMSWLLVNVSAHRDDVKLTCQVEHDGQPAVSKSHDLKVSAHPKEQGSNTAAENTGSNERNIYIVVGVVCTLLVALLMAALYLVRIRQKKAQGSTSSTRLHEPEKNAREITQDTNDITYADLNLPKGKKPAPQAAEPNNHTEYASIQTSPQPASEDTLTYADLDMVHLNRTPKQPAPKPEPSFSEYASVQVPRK
T1 sequence (Q08722 whole entry, looked up, the tested form may be a part): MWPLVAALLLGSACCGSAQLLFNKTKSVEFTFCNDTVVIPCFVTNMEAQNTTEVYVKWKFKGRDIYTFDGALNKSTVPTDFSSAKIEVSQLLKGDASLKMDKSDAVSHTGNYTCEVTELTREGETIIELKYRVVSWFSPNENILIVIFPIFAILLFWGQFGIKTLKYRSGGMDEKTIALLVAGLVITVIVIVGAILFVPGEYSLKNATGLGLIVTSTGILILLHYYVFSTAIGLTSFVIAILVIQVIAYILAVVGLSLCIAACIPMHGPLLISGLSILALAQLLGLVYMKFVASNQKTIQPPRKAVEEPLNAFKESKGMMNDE
Parathyroid hormone/parathyroid hormone-related peptide receptor (Homo sapiens), sequence (Q03431 whole entry, looked up): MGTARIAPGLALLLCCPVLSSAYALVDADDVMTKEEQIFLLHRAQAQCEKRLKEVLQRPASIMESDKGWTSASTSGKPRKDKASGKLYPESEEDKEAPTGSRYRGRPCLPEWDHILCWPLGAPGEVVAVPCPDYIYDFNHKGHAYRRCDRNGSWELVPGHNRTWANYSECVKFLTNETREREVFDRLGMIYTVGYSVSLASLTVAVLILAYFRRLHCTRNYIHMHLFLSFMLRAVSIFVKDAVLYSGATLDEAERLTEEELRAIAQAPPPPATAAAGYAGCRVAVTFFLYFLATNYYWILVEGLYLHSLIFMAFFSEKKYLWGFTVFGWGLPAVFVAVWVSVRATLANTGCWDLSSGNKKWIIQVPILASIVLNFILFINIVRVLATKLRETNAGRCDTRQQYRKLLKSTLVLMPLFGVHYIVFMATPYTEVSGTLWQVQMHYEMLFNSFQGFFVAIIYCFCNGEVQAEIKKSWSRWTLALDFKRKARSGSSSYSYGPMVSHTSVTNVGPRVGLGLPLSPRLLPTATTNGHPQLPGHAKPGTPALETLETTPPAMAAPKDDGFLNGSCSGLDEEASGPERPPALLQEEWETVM
Atrial natriuretic peptide receptor 2 (Homo sapiens), sequence (P20594 whole entry, looked up): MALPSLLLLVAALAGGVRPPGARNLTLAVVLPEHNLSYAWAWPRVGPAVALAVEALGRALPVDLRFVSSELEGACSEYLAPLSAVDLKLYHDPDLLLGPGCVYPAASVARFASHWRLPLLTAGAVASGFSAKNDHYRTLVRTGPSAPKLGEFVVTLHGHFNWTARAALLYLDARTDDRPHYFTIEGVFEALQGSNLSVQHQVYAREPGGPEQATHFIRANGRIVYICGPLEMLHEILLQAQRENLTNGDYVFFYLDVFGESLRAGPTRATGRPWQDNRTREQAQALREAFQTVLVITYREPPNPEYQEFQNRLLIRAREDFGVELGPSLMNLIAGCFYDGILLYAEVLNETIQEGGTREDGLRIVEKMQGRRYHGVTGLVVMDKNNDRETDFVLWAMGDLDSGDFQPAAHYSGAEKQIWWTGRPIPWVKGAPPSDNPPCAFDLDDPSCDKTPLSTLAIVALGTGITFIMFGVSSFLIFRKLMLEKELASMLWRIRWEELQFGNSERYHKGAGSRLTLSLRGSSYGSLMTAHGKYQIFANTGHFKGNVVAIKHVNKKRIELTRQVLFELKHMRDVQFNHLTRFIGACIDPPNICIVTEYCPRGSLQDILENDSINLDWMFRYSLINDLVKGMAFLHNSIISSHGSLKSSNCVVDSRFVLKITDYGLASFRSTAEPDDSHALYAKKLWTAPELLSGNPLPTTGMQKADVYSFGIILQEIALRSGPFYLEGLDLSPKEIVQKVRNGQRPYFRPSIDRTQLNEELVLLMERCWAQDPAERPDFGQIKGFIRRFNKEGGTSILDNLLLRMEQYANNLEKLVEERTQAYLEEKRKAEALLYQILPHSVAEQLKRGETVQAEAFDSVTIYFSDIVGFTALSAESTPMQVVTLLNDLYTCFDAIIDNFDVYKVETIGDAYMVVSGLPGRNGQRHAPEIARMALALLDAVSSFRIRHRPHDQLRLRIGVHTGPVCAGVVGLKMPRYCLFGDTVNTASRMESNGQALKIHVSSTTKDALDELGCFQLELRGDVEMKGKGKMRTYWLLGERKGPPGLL
Atrial natriuretic peptide receptor 1 (Homo sapiens), sequence (P16066 whole entry, looked up): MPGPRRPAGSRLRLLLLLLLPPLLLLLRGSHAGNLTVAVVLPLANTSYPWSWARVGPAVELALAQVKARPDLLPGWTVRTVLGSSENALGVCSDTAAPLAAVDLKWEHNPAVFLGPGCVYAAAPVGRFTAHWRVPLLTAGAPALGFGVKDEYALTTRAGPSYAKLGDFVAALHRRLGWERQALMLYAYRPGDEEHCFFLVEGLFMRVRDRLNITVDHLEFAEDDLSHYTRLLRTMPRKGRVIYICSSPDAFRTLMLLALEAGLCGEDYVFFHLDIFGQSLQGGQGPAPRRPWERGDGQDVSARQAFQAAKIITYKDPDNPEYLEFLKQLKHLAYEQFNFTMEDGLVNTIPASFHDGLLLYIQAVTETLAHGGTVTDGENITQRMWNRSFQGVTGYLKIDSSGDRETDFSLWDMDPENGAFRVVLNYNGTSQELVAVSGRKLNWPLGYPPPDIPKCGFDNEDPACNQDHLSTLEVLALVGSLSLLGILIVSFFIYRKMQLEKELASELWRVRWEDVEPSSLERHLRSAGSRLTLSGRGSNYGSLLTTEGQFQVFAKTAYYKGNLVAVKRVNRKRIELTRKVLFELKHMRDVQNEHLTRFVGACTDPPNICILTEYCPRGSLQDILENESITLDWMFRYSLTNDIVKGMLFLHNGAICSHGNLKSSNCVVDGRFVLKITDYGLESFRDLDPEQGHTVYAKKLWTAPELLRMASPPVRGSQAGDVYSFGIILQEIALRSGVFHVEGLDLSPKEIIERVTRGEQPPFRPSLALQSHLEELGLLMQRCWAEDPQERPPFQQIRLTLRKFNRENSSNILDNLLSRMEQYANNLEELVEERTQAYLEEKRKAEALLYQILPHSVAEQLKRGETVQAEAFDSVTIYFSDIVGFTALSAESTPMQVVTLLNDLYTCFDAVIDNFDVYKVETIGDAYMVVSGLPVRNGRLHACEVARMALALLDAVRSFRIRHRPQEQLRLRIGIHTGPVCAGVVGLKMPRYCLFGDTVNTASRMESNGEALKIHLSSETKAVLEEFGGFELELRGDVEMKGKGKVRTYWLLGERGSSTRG

`Cc1cnc(NC(=O)C2=C(O)c3ccccc3S(=O)(=O)N2C)s1`: the Potency entry in assay [1], in assay [2], in assay [4], in [5] and in assay [9] was “inactive” each time. Besides, the outcome in [3], in assay [6], in assay [7] and in assay [8] was inactive.
Consider `CN[C@@H](C)C(=O)N[C@H]1CCCC[C@H]2CC[C@@H](C(=O)N[C@@H](c3ccccc3)c3cn(CCCCc4ccc(CCCCn5cc([C@@H](NC(=O)[C@@H]6CC[C@@H]7CCCC[C@H](NC(=O)[C@H](C)NC)C(=O)N76)c6ccccc6)nn5)cc4)nn3)N2C1=O`, for which the Potency in assay [1] was 18.7 µM (active). The Potency entry in [10], in [11], in [4], in assay [5] and in assay [9] was “inactive” each time.
`S=C(NCc1ccc2c(c1)OCO2)N1CCN(c2ncnc3c2oc2ccccc23)CC1`: the Potency in [1] was 12.1 µM (active); in [10], 16.6 µM (active); in assay [12], 13.2 µM (active); in [13], 7.43 µM (active); in assay [11], 14.8 µM (active). Also, the Potency result in [9] was “inactive”.
`Cc1cc(SCc2sc(-c3ccc(C(F)(F)F)cc3)nc2C)ccc1OCC(=O)O`: in assay [1], the Potency was 5.26 µM (active). In addition, the Potency entry in assay [10], in assay [12], in assay [11], in assay [4], in assay [5] and in assay [9] was “inactive” each time.
In the case of `CCC(C)n1ncn(-c2ccc(N3CCN(c4ccc(OC[C@H]5CO[C@](Cn6cncn6)(c6ccc(Cl)cc6Cl)O5)cc4)CC3)cc2)c1=O` (some centres not stated), the Potency result in assay [1], in [12], in [4] and in assay [5] was “inactive” each time. The molecule was classed as inactive in [3]. The Potency in assay [10] is 4.69 µM (active). Further, the IC50 (viability decrease) in [14] is 5.9 µM (active).
Turning to `NC[C@H](O)c1ccc(O)c(O)c1`, the Potency entry in assay [1], in [2], in assay [17], in [5] and in [9] was “inactive” in each case. Moreover, the result in [3], in assay [15], in assay [16], in assay [7] and in [8] was inactive.
On to `COc1ccc2c3n(c(=NC(=O)c4cccnc4)nc2c1OC)CCN3`, for which the Potency in [1] is 8.33 µM (active); in assay [10], 3.32 µM (active); in assay [12], 3.72 µM (active); in assay [11], 5.9 µM (active); in assay [4] it was 651 nM (active). The Potency result in assay [5] was “inactive”.
On to `CN1CCN(CCCN2c3ccccc3Sc3ccc(C(F)(F)F)cc32)CC1`, for which the Potency in assay [1] is 14.8 µM (active). Besides, the Potency entry in [2], in assay [4], in assay [5] and in assay [9] was “inactive” throughout. Also, the molecule was called inactive in assay [3], in assay [16] and in assay [8].
With `Cc1cccc(-c2[nH]c(C(C)(C)C)nc2-c2ccc3nccnc3c2)n1`, the Potency in assay [1] was 20.9 µM (active); in assay [13], 8.33 µM (active); in assay [4] it was 8200 nM (active); in assay [9], 13.1 µM (active). Also, the Potency entry in [12], in assay [11], in [17] and in assay [5] was “inactive” each time. Further, the molecule was classed as inactive in assay [15], in assay [16], in [7] and in assay [8].
As to `CCN(CC)CCCC(C)Nc1ccnc2cc(Cl)ccc12` (configuration not stated), the Potency result in [1], in assay [2], in assay [4], in assay [17], in assay [5] and in assay [9] was “inactive” each time. Also, the molecule was classed as inactive in assay [3], in [16] and in [8].
For `Oc1cccc(-c2nc(N3CCOCC3)c3oc4ncccc4c3n2)c1`, the Potency in assay [1] is 0.0762 µM (active); in assay [10], 0.833 µM (active); in assay [12], 0.0743 µM (active); in assay [4] it was 108 nM (active) and 517 nM (active); in [5] it was 2.7 µM (active). Also, the IC50 (viability decrease) in [14] was 0.105 µM (active).
As for `COc1ccc(-c2c(-c3ccc(O)cc3O)n[nH]c2C)cc1`, the Potency entry in [1], in assay [10], in [12], in assay [11] and in assay [9] was “inactive” throughout.
On to `Cc1cc2c(F)c(Oc3ncnn4cc(OC[C@@H](C)O)c(C)c34)ccc2[nH]1`, for which the Potency in assay [1] was 20.9 µM (active); in [5] it was 0.935 µM (active). Also, the Potency entry in assay [10] and in assay [11] was “inactive” each time.
Regarding `O=C(C=Cc1ccc(/C=C/C(=O)Nc2ccc(C3=NCCN3)cc2)cc1)Nc1ccc(C2=NCCN2)cc1`, the Potency entry in assay [1], in [10], in assay [12], in [11], in assay [4] and in assay [5] was “inactive” in each case.
`O=C1CCCC2=C1C(c1[nH]ncc1Cl)N=C(Nc1nc3ccccc3o1)N2` (configuration not stated): the Potency result in assay [1], in [10], in assay [11], in assay [18], in [19] and in assay [4] was “inactive” each time. Further, the Potency result in assay [5] and in assay [9] was “inactive” throughout.
Turning to `Cc1csc(NC(=O)c2sc3nc4c(c(C(F)(F)F)c3c2N)CCC4)n1`, the Potency in [1] was 6.62 µM (active). Further, the Potency result in assay [10], in assay [12], in assay [11], in assay [4], in [5] and in [9] was “inactive” throughout.
For the molecule `CCOC(=O)N1CCC(=C2c3ccc(Cl)cc3CCc3cccnc32)CC1`, the Potency in assay [1] was 23.5 µM (active). Moreover, the Potency entry in assay [2], in assay [17], in assay [5] and in [9] was “inactive” in each case. The outcome in [3], in [15], in [16], in assay [6], in assay [7] and in assay [8] was inactive.
As to `CCn1c(-c2nonc2N)nc2c(C#CC(C)(C)O)ncc(OC[C@H]3CCCNC3)c21`, the Potency in assay [1] is 18.7 µM (active). In addition, the Potency result in assay [12], in assay [13], in assay [4] and in assay [5] was “inactive” in each case.
